Screens as filed in PubChem BioAssay.
SMN2 splice up = qHTS Assay for Enhancers of SMN2 Splice Variant Expression | 2.8% of 210,000 active | Potency, µM (highest dose often 46.1 µM), without a hit: at the highest dose activity change, positive = activation, usual class: activators | AID 1458, 2008 | HEK293 SMN2-luciferase splicing reporter, luminescence, 30-36 h; also: % of control where 0% means no effect; nearly all actives have a fitted effect of over 55% in size
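HEK293 cells carry an SMN2 […]–luciferase reporter in which exon 7 inclusion puts luciferase in frame. Cells were plated 10-12 h before compound addition, then incubated 30-36 h at 37C. ONE-Glo luminescence was read; sodium butyrate at 4.5 mM final served as control.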
ELG1 genotox = qHTS screen for small molecules that induce genotoxicity in human embryonic kidney (HEK293T) cells expressing luciferase-tagged ELG1; HEK293T ELG1-luciferase reporter, luminescence, 16 h; Potency, µM (top dose mostly 46 µM), inactives show top-dose activity change, positive = activation, hits mostly activators; 1.3% of 330,000 active; AID 504466, 2011; also: % of control where 0% means no effect; nearly all actives have a fitted effect of over 60% in size
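Reporter readout depends on ELG1 protein level, which increases with genetic stress. After 16 hr compound exposure at 37 °C, luciferase activity was quantified using ONE-Glo.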
FLuc modulator = qHTS profiling assay for firefly luciferase inhibitor/activator using purifed enzyme and Km concentrations of substrates (counterscreen for miR-21 project); Luciferin 4-monooxygenase (Photinus pyralis), P08659; purified FLuc, Km substrates, luminescence inhibition; Potency, µM (top dose mostly 57.5 µM), for inactives: top-dose activity change, negative = inhibition, actives largely listed as inhibitors; 6.9% of 360,000 active; AID 588342, 2011;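 also: plate controls were vehicle for no effect and reference inhibitor for full effect; nearly all actives have a fitted effect of over 55% in size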
Target sequence (P08659 whole entry, looked up): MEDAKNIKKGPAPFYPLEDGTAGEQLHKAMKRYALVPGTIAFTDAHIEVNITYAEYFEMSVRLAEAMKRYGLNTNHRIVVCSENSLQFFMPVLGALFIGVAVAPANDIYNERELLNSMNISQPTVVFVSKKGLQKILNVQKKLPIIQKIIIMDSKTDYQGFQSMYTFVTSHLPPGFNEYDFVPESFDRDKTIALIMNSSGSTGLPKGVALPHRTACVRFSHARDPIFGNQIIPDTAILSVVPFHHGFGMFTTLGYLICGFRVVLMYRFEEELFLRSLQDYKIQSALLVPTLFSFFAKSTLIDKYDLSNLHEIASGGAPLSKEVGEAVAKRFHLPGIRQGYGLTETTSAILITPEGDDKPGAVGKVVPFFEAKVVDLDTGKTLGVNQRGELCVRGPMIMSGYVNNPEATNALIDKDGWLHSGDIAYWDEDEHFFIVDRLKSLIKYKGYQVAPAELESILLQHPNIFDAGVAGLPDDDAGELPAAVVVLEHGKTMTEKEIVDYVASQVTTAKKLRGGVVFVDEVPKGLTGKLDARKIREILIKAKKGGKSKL
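Purified P. pyralis luciferase, 10 nM final, with Km-level 10 uM D-luciferin and 10 uM ATP in 50 mM Tris acetate pH 7.5, 10 mM Mg acetate, 0.01% Tween-20, 0.05% BSA; 6-point qHTS titration about 60 µM downward; luminescence read.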
Rab9 promoter act = qHTS Assay for Rab9 Promoter Activators | Huh7 Rab9 promoter-luciferase reporter, luminescence, 24 h | Potency, µM (doses to about 9.22 µM), for inactives: at the highest dose activation, negative = inhibition, most hits filed as activators | 2.8% of 320,000 active; also: % of control where 0% means no effect; nearly all actives have a fitted effect of over 60% in size
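Huh7 cells stably carrying a Rab9 promoter-luciferase reporter, 1500 cells per well in OP-MEM I with 10% FBS, treated with compound 24 hours at 37C. Luciferase activity read by luminescence after 10 minutes with Amplite reagent.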
ELG1 repair inh = qHTS screen for small molecules that inhibit ELG1-dependent DNA repair in human embryonic kidney (HEK293T) cells expressing luciferase-tagged ELG1; Potency, µM (top dose mostly 46.1 µM), for inactives: top-dose activity change, negative = inhibition, hits mostly inhibitors; HEK293T ELG1-luciferase reporter, luminescence, 16 h; DNA damage induced by 5-fluorouridine; 2.3% of 330,000 active; also: % is scaled to controls: 0 for no effect and ±100 for the full control effect; nearly all actives have a fitted effect of over 55% in size
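Quantitative HTS, concentration-response format. 2,000 cells/well co-treated with 5-fluorouridine and compound, 16 hr in 5% CO2 at 37 °C; ONE-Glo luminescence read after 30 min.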
NPC1 prom act = qHTS Assay for NPC1 Promoter Activators; 2.4% of 320,000 active; Potency, µM (top dose mostly 9.22 µM), without a hit: top-dose activation, actives largely listed as activators; Huh7 NPC1 promoter luciferase reporter, 24 h; also: % of control where 0% means no effect; nearly all actives have a fitted effect of over 60% in size
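Luminescence read-out of NPC1 promoter-driven luciferase in stably transfected Huh7 cells; compounds delivered in DMSO and left 24 h at 37C, 5% CO2, qHTS titration format.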
* marks the source's active call; other numbers are inactive results; [ ] = dose if it differs, or a comment. Sampled rows, rich in hits. Any-hit rate of the full collection: about 9.2%. Calls follow the shape of the dose curve; as a rule, active = well fitted curve in the direction sought with a large enough effect; inconclusive = small, poorly fitted or top-dose-only effect, or another doubt; inactive = no such curve, though single readings can be large; an effect the other way counts as inactive or inconclusive. Potency is read from the fitted curve at half-maximal effect.

Screening CCOC(=O)c1sc(NC(=O)CNCc2cccnc2)c(C(=O)OCC)c1C returned SMN2 splice up -7%, ELG1 genotox -10%, FLuc modulator -2%, Rab9 promoter act 0%, ELG1 repair inh -6% and NPC1 prom act -4%.
C=Cc1ccc(Cn2c(C(=O)O)c(CNC3CCCCC3)c3ccc(OC)cc32)cc1 was read as FLuc modulator 0%.
`N#C/C(=C/c1ccc(OCc2ccccc2)cc1)C(=O)NC1CCCCC1` gave SMN2 splice up inconclusive, ELG1 genotox 8%, FLuc modulator 3%, Rab9 promoter act 22%, ELG1 repair inh 32% and NPC1 prom act 25%.
Screening Nc1nc(NC(=O)c2cccs2)nn1-c1ccccc1 returned SMN2 splice up 11µM*, ELG1 genotox inconclusive, FLuc modulator 17µM*, Rab9 promoter act 2.5µM*, ELG1 repair inh inconclusive and NPC1 prom act 2.8µM*.
CC(=O)c1cccc(NS(=O)(=O)c2cc3c(cc2C)N(C(C)=O)CCO3)c1 was read as ELG1 genotox 6%, FLuc modulator 6%, Rab9 promoter act 2%, ELG1 repair inh 10% and NPC1 prom act -2%.
`CCOc1ccccc1N=C1SC(CC(=O)Nc2ccc(OC)cc2OC)C(=O)N1CCC1=CCCCC1` (stereo not drawn) gave SMN2 splice up -18%, ELG1 genotox -3%, FLuc modulator 0%, Rab9 promoter act -1%, ELG1 repair inh 7.3µM* and NPC1 prom act -6%.
Screening Brc1ccccc1-c1nnc(CSc2nnc3sc4ccccc4n23)o1 returned SMN2 splice up 0%, ELG1 genotox 7%, FLuc modulator inconclusive, Rab9 promoter act 4µM*, ELG1 repair inh 16% and NPC1 prom act 14%.
`O=C(CCl)Nc1cc(SCC(O)CO)cc([N+](=O)[O-])c1` (stereo not drawn) gave SMN2 splice up -105%, ELG1 genotox -25%, FLuc modulator 0%, Rab9 promoter act -67%, ELG1 repair inh 3.3µM* and NPC1 prom act -46%.
COc1ccc(C(=O)Nc2ccccc2C(N)=O)cc1 was read as SMN2 splice up 32µM*, ELG1 genotox inconclusive, FLuc modulator -22%[2.3 µM], Rab9 promoter act 2µM*, ELG1 repair inh inconclusive and NPC1 prom act 3.2µM*.
COc1cc(-c2noc(C)c2C(=O)NCCc2ccccc2)cc(OC)c1OC was read as ELG1 genotox 1% and ELG1 repair inh -2%.
For Cn1c(CCN2CCN(c3ccccn3)CC2)nc2cc(NS(=O)(=O)c3ccccc3)ccc21 the results were ELG1 genotox -10%, FLuc modulator -1%, Rab9 promoter act -3%, ELG1 repair inh 9.2µM* and NPC1 prom act -2%.
`COc1ccc(-c2cc(C(=O)Nc3cnn(Cc4ccc(F)cc4)c3)no2)cc1OC` gave SMN2 splice up 1% and FLuc modulator 2%.
`CCCc1ccc(/C=C2\C(=O)c3ccccc3C(O)=C2C(=O)OCC)cc1` gave SMN2 splice up 10µM*, ELG1 genotox inconclusive, FLuc modulator 3.4µM*, Rab9 promoter act 2%, ELG1 repair inh inconclusive and NPC1 prom act 16%.
`CCOc1cc(/C=N/Nc2nc(-c3cccs3)c(NC(C)=O)s2)ccc1O` gave ELG1 genotox 1%, FLuc modulator 27µM*, Rab9 promoter act 1%, ELG1 repair inh inconclusive and NPC1 prom act -1%.
CCOc1ccc(S(=O)(=O)NCC(c2cccs2)S(=O)(=O)c2ccc(C)cc2)cc1 (stereo not drawn) was read as FLuc modulator 1%.
CCOC(=O)c1ccc(NC(=O)c2cccc(C)c2[N+](=O)[O-])cc1 was read as ELG1 genotox 3%, FLuc modulator inconclusive, Rab9 promoter act 1%, ELG1 repair inh 8% and NPC1 prom act 10%.
